Test results taken from PubChem BioAssay (NCATS).
Results filed as inconclusive are left out. Unmarked numbers belong to inactive results. Calls of active or inactive are those of the source. The call rests on the fitted dose curve; in most records, active means well fitted inhibition curve with a large enough effect; inconclusive means small, poorly fitted or top-dose-only effect; inactive means no such curve, though single readings can be large or run the other way.

Tested on: Zika virus NS2B-NS3 protease (linked construct)
Assay: Primary screen NINDS Rhodamine qHTS for Zika virus inhibitors (AID 1347160); further: nearly all actives have a fitted effect of over 55% in size
Details: purified NS2B-NS3 protease, Rhodamine110 substrate fluorescence; series mostly up to 57.1 µM; activity change, negative = inhibition: at the top concentration
Summary of the method: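 Kinetic fluorescence (Ex 480 nm, Em 540 nm) over 15 min with 1.5 microM Rhodamine110 peptide and 25 nM linked protease.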
On the % scale 0 is the no-effect control and ±100 the full control effect; potency means the concentration at half of the fitted maximal effect.

| SMILES | activity change, negative = inhibition | outcome | Potency |
| --- | --- | --- | --- |
| O=S(=O)(c1ccc(Cl)cc1)N1CCN(c2ccnc3cc(Cl)ccc23)CC1 | -1.72% |  |  |
| CCn1nc(C2CCN(C(=O)CCO)CC2)nc1-c1cnc(N)c(-c2nnc(C(C)(C)C)o2)n1 | 20.1% |  |  |
| N#Cc1ccc(-c2ccc(S(=O)(=O)Nc3cccc(N)n3)cc2)cc1 | 1.1% |  |  |
| C=C1C(=O)OC2C1CCC1(C)C(O)CCC(=C)C21 (centres undefined) | -9.6% |  |  |
| CCOC(=O)CCNc1cc(N2CCc3ccccc3CC2)nc(-c2cccnc2)n1 | 18% |  |  |
| Clc1ccc(Nc2nc3ccccc3c3nc(C4CCCCC4)[nH]c23)cc1Cl |  | inactive |  |
| COc1ccc(-c2c(C)nn3c(NCCN4CCOCC4)cc(C)nc23)cc1OC | 19.3% |  |  |
| COC(=O)c1cc(Br)cnc1N1CCC(NC2CCCCC2)C(O)C1 (centres undefined) | 42.2% |  |  |
| CC(C)C[C@@H](N)C(=O)N[C@H]1C(=O)N[C@@H](CC(N)=O)C(=O)N[C@H]2C(=O)N[C@H]3C(=O)N[C@H](C(=O)N[C@H](C(=O)O)c4cc(O)cc(O)c4-c4cc3ccc4O)[C@H](O)c3ccc(c(Cl)c3)Oc3cc2cc(c3O[C@@H]2O[C@H](CO)[C@@H](O)[C@H](O)[C@H]2O[C@H]2C[C@](C)(N)[C@H](O)[C@H](C)O2)Oc2ccc(cc2Cl)[C@H]1O | -3.66% [at 33.1 µM] |  |  |
| COc1c2c(c(C)c3c1C(=O)OC3)O[C@@]1(C)C[C@@H](OC(C)=O)[C@]34O[C@](OC)(CC[C@]3(C)[C@H]1C2)OC4(C)C | -15.8% [at 33.1 µM] |  |  |
| COC(=O)C1=COC(O[C@@H]2O[C@H](CO[C@@H]3O[C@H](COC(=O)/C=C\c4ccc(O)cc4)[C@@H](O)[C@H](O)[C@H]3O)[C@@H](O)[C@H](O)[C@H]2O)C2C(CO)=CCC12 (some centres undefined) | -1.68% [at 15.1 µM] |  |  |
| CN[C@@H]1[C@H](O[C@H]2[C@H](O[C@@H]3[C@@H](O)[C@H](O)[C@@H](N=C(N)N)[C@H](O)[C@H]3N=C(N)N)O[C@@H](C)[C@]2(O)CO)O[C@@H](CO)[C@H](O)[C@H]1O | 38% |  |  |
| CC(C)c1noc(C2CCN(c3ncnc(Nc4ccc(S(C)(=O)=O)cc4F)c3[N+](=O)[O-])CC2)n1 |  | inactive |  |
| C=C1C(=O)OC[C@@H]1C/C=C(\C)CC1CC(C)C(=O)O1 (some centres undefined) |  |  | 15.8 µM (active) |
| COc1cc2nc(C3CC3)nc(N3CCN(c4ccccc4OC)CC3)c2cc1OC | 29.4% |  |  |
| C/C(=C\CCC(C)C1=CCC2(C)OC3=C(CC12)C(=O)C(O)CC3)CO (centres undefined) |  | inactive [at 33.1 µM] |  |
| Cc1ccc(C)c(NC(=O)[C@@H]2CCCN2S(=O)(=O)c2cccc3cccnc23)c1 | 12.7% |  |  |

| SMILES | activity change, negative = inhibition | outcome | Potency |
| --- | --- | --- | --- |
| CN1CCN(C2=Nc3ccccc3Nc3ccc(OS(=O)(=O)C(F)(F)F)cc32)CC1 |  | inactive |  |
| Cc1ccc(C(C)C)c(O[C@@H]2O[C@H](CO)[C@@H](O)[C@H](O)[C@H]2O)c1 | -5.64% [at 33.1 µM] |  |  |
| O=C(NCc1cccs1)c1cc2nc(-c3ccco3)cc(C(F)(F)Cl)n2n1 | -5.25% |  |  |
| COc1cc(F)c(C(C)C)cc1-c1ccc(C(F)(F)F)cc1CN1C(=O)OC(c2cc(C(F)(F)F)cc(C(F)(F)F)c2)C1C (centres undefined) | -8.06% |  |  |
| CC(C)NC(=O)N1CC[C@H](N=C2Nc3cc(F)ccc3N(CC(F)F)c3ccc(Cl)cc32)C1 | -0.614% [at 15.1 µM] |  |  |
| C=C1C(=O)O[C@@H]2/C=C(\CO)CC/C=C(/C=O)C[C@H](O)[C@@H]12 | 5.36% |  |  |
| C[C@H]1CC[C@@]2(OC1)O[C@H]1CC3C4CC[C@H]5C[C@@H](O)CC[C@]5(C)C4=CC(=O)[C@]3(C)[C@H]1[C@@H]2C (some centres undefined) | -0.541% [at 33.1 µM] |  |  |
| Cc1cc(-c2nc3cc(F)ccc3s2)ccc1NC(=O)[C@@H](N)CCCCN | 34.3% |  |  |
| Cc1c(NC(=O)c2cc3c(s2)CCCC3)cccc1-c1cn(C)c(=O)c(Nc2ccc(C3C(=O)N(C)CCN3C)cc2)n1 (centres undefined) | -5.49% |  |  |
| COc1cc(CCC2=NN=C(NC(=O)c3ccc(N4C[C@@H](C)N[C@@H](C)C4)cc3)C2)cc(OC)c1 | 76.1% |  |  |
| C=C1C(=O)O[C@@H]2[C@H]3C(C)=CC(=O)C3=C(C)CC[C@@H]12 |  | inactive |  |
| COC(=O)N1CCC(n2ncc3c(N4CCOCC4)nc(-c4ccc(NC(=O)NC5CC5)cc4)nc32)CC1 | 11.5% |  |  |
| CN1c2c(nc(N)[nH]c2=O)NC[C@@H]1CNc1ccc(C(=O)N[C@@H](CCC(=O)O)C(=O)O)cc1 | 34.7% |  |  |
| CCC/C=C/C=C/C1CC(O)C2(O)C(=O)OCC12 (centres undefined) |  |  | 20 µM (active) |
| CCN(CC)C(=O)c1ccc(Nc2nc(OCC3CCCCC3)c3[nH]cnc3n2)cc1 | -11.7% |  |  |
| CCn1c2ccccc2c2cc(Nc3ccnc(NCCCN4CCOCC4)n3)ccc21 | 293% |  |  |
| O=C1COC2(CCN(S(=O)(=O)c3ccc(-c4ccc5cccnc5c4)cc3)CC2)CN1C1CC1 | 45.6% |  |  |
